A selection: hits, their analogues and other compounds. The true share with any hit is near 3.6%.
GDH-TPI counter: counter-screen for M. tuberculosis FBA inhibitors: GDH-TPI coupled enzymes; GDH-TPI coupled enzyme counterscreen, NADH absorbance; inhibition, % at 4.8 µM; 360,000 compounds, 1.2% hits; in the data active = inhibition above about 30%;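 note: 0% = DMSO wells and 100% = wells lacking the enzyme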
Mtb bLac sens: beta-lactam sensitization of Mtb H37Rv | 330,000 compounds, 0.27% hits | AID 434955 | M. tuberculosis H37Rv growth with meropenem, percent inhibition | inhibition, % at 25 µM; call rule not given here;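 note: growth measured after seven days incubation then overnight dye step; 0% = bacteria only wells and 100% = bacteria with antibiotic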
Mtb FBA inh: inhibitors of M. tuberculosis fructose-bisphosphate aldolase; P9WQA3; purified M. tuberculosis FBA, fluorescence read-out; inhibition, % at 1 µM; 360,000 compounds, 2.3% hits; AID 588726; in the data active = inhibition above about 27%;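 note: 0% = vehicle and 100% = reference inhibitor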
Target sequence (P9WQA3 whole entry, looked up): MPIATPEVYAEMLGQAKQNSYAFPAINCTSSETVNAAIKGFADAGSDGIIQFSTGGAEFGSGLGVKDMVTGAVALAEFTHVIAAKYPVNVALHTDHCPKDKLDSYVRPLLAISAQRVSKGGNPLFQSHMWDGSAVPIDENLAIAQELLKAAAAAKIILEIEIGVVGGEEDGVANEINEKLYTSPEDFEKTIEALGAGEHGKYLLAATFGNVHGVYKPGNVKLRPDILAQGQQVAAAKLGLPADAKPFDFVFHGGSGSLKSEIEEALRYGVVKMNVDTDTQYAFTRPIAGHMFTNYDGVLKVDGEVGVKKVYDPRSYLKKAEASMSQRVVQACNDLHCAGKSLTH
VHR inh abs: inhibitors of human VHR1 phosphatase (DUSP3) | P51452 | recombinant VHR phosphatase, pNPP absorbance | AID 1654 | inhibition, % at 13.3 µM | 290,000 compounds, 0.52% hits; in the data active = inhibition above about 50%
Target sequence (P51452 whole entry, looked up): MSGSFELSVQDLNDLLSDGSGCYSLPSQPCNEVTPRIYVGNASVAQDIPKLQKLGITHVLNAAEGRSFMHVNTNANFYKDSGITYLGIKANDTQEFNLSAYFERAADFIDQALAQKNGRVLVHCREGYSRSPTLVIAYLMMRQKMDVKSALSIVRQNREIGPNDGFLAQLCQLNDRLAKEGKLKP
Mtb hypoxia rep: reduces hypoxia-regulated biosensor signal in M. tuberculosis; M. tuberculosis hypoxia-regulated fluorescent reporter, fluorescence; fluorescence inhibition, % (test concentration not listed); 300,000 compounds, 0.1% hits; AID 1159583; in the data active = fluorescence inhibition mostly above about 23%, no sharp cut-off; inactive = mostly below about 17%
* marks the source's active call; other numbers are inactive results; / = no result given; + = active, no number; ! = a repeat was not active.

SMILES	GDH-TPI counter	Mtb bLac sens	Mtb FBA inh	VHR inh abs	Mtb hypoxia rep
CCCC(NC(=O)COc1cc2c(c3oc(=O)c(C)c(C)c13)CCC(C)(C)O2)C(=O)O (configuration not stated)	17.1	6.1	+	8.6	-10.5
S=c1[nH]nc(-c2cc(-c3ccccc3)n[nH]2)n1/N=C/c1cccc(Cl)c1	10.2	-10.5	-2.0	50.0*	/
CCC1=C(OC(=O)N(CC)CC)N2C(=O)OC(=NCCOC)[C@]2(Cc2ccccc2)C2C1=CCC1C(=O)N(CC(=O)OC)C(=O)C12 (some centres not stated)	/	/	/	/	1.3
N#Cc1nc(-c2ccccc2F)oc1N1CCCCC1	20.0	-3.8	+	6.0	0.3
CC(C)(C)OC(=O)NCCC(=O)Oc1ccc2ccc(=O)oc2c1	10.3	4.8	+	25.9	/
CC1CC2C3CC(F)C4=CC(=O)C=C[C@]4(C)[C@@]3(Cl)C(O)C[C@]2(C)C1C(=O)COC(=O)C(C)(C)C (some centres not stated)	/	/	/	/	1.5
Cc1ccc(Cn2ccc(NC(=O)c3cc(-c4ccc(Cl)cc4)on3)n2)cc1	5.5	-5.9	1.5	37.6	4.5
CCOc1ccc(/C=C\C(C)=NO)cc1	/	/	/	/	19.0
O=C(NN=C/C=C/c1ccco1)c1cncc(Br)c1	/	/	/	/	4.0
N=c1c(S(=O)(=O)c2ccccc2)cc2c(=O)n3ccccc3nc2n1C1CCCC1	8.9	1.5	7.5	7.4	0.4
CCN1C(Nc2ccccc2)=NCC1Cc1ccccc1 (configuration not stated)	/	/	/	/	0.1
COc1ccc2nc(N3CCOCC3)cc(C)c2c1	15.1	7.9	85.2*	18.6	16.6
N#Cc1ccc(/C=C/C(=O)c2ccccc2)cc1	9.5	100.0	-1.5	1.7	36.2*
CN(C)c1ccc(C=C2C(=O)NC(=O)N(CCc3ccc(F)cc3)C2=O)cc1	/	/	/	/	-1.7
Clc1cccc(-c2ccc(/C=N/n3cnnc3)o2)c1	50.0*	-1.8	-0.3	47.6	/
C(=N\n1cnnc1)/c1cn(Cc2ccccc2)c2ccccc12	31.5*	6.9	-2.5	29.0	/
Cn1c(NC(=O)C=Cc2ccccc2)cc(=O)n(C)c1=O	/	/	/	/	-2.3
Cc1ccsc1/C=N\NC(=O)c1ccc2c(c1)OCO2	39.7*	-3.0	-0.1	8.2	/
COc1ccc(/C=N/N=C2/NC(=O)C(CC(=O)O)S2)cc1OCc1ccccc1Cl (configuration not stated)	45.8*	1.4	-1.3	12.7	/
N#Cc1cc2cc3c(cc2nc1N1CCOCC1)OCO3	0.6	-9.4	111.9*	18.9	/
CCc1nn2cc(-c3ccccc3)nc2s1	3.6	1.9	-4.2	4.8	3.2
Cc1ccc(/C=N/NC(=O)c2ccc3ccccc3c2)s1	32.1*	62.0	-0.7	35.7	/
CCOc1ccc(-c2nc(S(=O)(=O)c3ccccc3)c(N3CCC(C(N)=O)CC3)o2)cc1	4.1	-11.2	1.9	4.7	-2.0
CC(=NOC(=O)c1c(-c2ccccc2Cl)noc1C)c1cnccn1	/	/	/	/	7.2
CC(C)(C)OC(=O)NCCCCC(C(=O)N1CCN(C(=O)OC(C)(C)C)CC1)n1cc(C(CO)NC(=O)OC(C)(C)C)nn1 (configuration not stated)	/	/	/	/	0.5
SMILES	GDH-TPI counter	Mtb bLac sens	Mtb FBA inh	VHR inh abs	Mtb hypoxia rep
CC(=O)c1ccc(-c2ccc(C(=O)N3CCC(C(N)=O)CC3)o2)cc1	30.2	-8.2	117.9*	/	5.6
COCCn1c(=O)[nH]c(=O)c2c(C(F)(F)F)cc(-c3cccs3)nc21	13.6	2.5	+	-27.6	11.7
Cc1ccc(-n2ncc3c(NCCCN4CCCC4=O)ncnc32)c(C)c1	2.8	-0.4	2.3	40.0	5.7
Cc1ccc2cc(C#N)c(N3CCN(C(=O)c4cccs4)CC3)nc2c1	9.6	7.4	12.2	51.0*	5.7
O=Cc1ccc(-c2ccc(C(=O)O)cc2)o1	42.0*	-8.3	8.5	4.4	2.8
CCC(=O)Nc1ccc(NC(=S)NC(=O)/C=C/c2ccco2)cc1	47.5*	6.4	-2.6	5.8	-8.1
COc1ccc(C(=O)c2cnc(N=CN(C)C)s2)cc1	/	/	/	/	9.4
COc1cc(/C=N/NC(=O)c2ccc3c(c2)OCCO3)cc(Br)c1O	35.6*	20.7	0.4	21.2	/
O=C(Cn1ccc2ccccc2c1=O)NCCC(=O)N1CCN(c2ccccc2)CC1	8.0	-0.4	0.7	53.3*	-2.7
COc1cc(C=NN(C)C)cc(Br)c1O	/	/	/	/	3.5
CNc1cncc(-c2cccc(O)c2)n1	25.2	/	199.7*	/	/
Cc1ccc(/C=C(\C#N)c2nc3ccccc3[nH]2)s1	36.7*	3.1	1.4	30.4	15.8
Fc1ccc2c(c1)[C@H]1OCC[C@H]1[C@@H](c1ccco1)N2	-0.6	-13.8	18.5	-4.8	16.1
C=CCC(CC(=O)NC(CO)Cc1ccccc1)C(=O)NC(COC(=O)C(CC=C)Cc1ccc(F)cc1)Cc1ccccc1 (configuration not stated)	/	/	/	/	38.1*!
CC(=O)c1ccc(N2CCN(C(=O)c3nn(C)c4c3CS(=O)(=O)c3ccccc3-4)CC2)cc1	40.5*	-0.1	2.0	5.3	8.3
CNc1cncc(-c2cccc(C(=O)NC3CC3)c2)n1	22.6	/	+	/	/
COc1ccc(CN2CCCC(C(=O)N3CCc4ccccc4C3)C2)cc1OC (configuration not stated)	8.3	-5.7	-0.3	59.1*	4.3
CCC1OC23CCCCC2C(C#N)(C(=N)O3)C1(C#N)C#N (configuration not stated)	13.3	-8.7	58.3*	-1.0	4.6
CC1CCCC(=CNc2ccc(C(=O)O)cc2)C1=O (configuration not stated)	/	/	/	/	0.8
CCOC(=O)c1sc(=S)n(CC)c1NC(=O)C1CC1	35.1*	-1.9	1.9	26.7	/
Cn1cccc1/C=N/NC(=O)c1cc(-c2cccs2)nc2ccccc12	31.5*	-10.9	18.8	-14.3	/
CCN(/N=C/C=C/c1ccccc1)c1cc(=O)n(C)c(=O)[nH]1	69.7*	6.8	-2.5	7.4	/
CCOC(=O)c1sc(NC(=O)Nc2ccccc2Cl)cc1C	21.0	68.4	6.1	-6.7	-1.7
COC(=O)C1=C(c2ccc(F)cc2F)CC2CCC1N2C(=O)N1CCC(O)CC1 (configuration not stated)	/	/	/	/	2.2
NNC(=O)c1cc(-c2ccc(N)cc2)nc2ccc(Br)cc12	21.4	-10.0	3.8	54.1*	-2.0
CN(C)c1ccc(/C=N/NC(=O)CNC(=O)c2ccc3c(c2)OCCO3)cc1	39.8*	7.3	23.9	1.2	/
O=C1NC(=O)N(c2ccc(F)cc2)C(=O)/C1=C/c1ccc(N2CCOCC2)cc1	8.1	-3.0	-1.9	10.8	16.1
CC1CN(C(C)CO)C(=O)c2cccc(NC(=O)c3ccncc3)c2OC1CN(C)Cc1ccc(C(=O)O)cc1 (configuration not stated)	/	/	/	/	18.0
C/C(=N\NS(=O)(=O)c1ccc(Cl)c([N+](=O)[O-])c1)c1cc2ccccc2o1	20.7	-2.7	-0.9	21.8	/
